In PubChem BioAssay (Tox21):
Results filed as inconclusive are left out. A call without a number means that no potency is given here. The source made the active and inactive calls. The call rests on the fitted dose curve; in most records, active means well fitted curve in the direction sought with a large enough effect in the repeat runs; inconclusive means weak or mixed curves; inactive means no such curve, though single readings can be large; an effect the other way counts as inactive or inconclusive. Where a SMILES comes first, the peptide text is derived from it.

biological target: Cytochrome P450 1A2 (Homo sapiens) (UniProt P05177); assay: Cytochrome P450 Family 1 Subfamily A Member 2 (CYP1A2) small molecule antagonists: luciferase reporter qHTS assay (AID 1671199); settings: P450-Glo CYP1A2 enzyme, luciferin luminescence, 1 h; series mostly up to 115 µM; further: potency means the concentration at half of the fitted maximal effect
Sequence (P05177 whole entry, looked up): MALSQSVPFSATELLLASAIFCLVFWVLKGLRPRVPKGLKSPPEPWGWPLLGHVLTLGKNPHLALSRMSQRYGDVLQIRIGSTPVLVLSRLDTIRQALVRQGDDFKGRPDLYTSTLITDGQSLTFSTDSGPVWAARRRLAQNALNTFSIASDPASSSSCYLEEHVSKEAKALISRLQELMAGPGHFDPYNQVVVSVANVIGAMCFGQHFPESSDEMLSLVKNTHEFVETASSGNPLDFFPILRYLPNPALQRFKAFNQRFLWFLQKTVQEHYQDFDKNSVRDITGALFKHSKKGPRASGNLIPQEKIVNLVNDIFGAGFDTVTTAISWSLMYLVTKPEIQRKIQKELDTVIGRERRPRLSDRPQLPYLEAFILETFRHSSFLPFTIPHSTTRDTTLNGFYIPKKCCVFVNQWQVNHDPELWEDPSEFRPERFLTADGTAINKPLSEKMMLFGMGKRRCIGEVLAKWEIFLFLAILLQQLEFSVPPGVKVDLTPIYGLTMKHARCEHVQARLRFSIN
Summary of the method: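 Quantitative high-throughput format using the P450-Glo CYP1A2 system. Reaction initiated by NADPH regeneration solution, 1 h at room temperature, then stopped with detection reagent; luminescence measured 20 min later.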
Further: nearly all actives have a fitted effect of over 50% in size.

| Structure (SMILES) | Potency |
| --- | --- |
| [O-][n+]1cccc(/C(Cl)=N/OC[C@@H](O)CN2CCCCC2)c1 | inactive |
| C/C=C(\C)C(=O)OCCc1ccccc1 | 39.9 µM (active) |
| OC[C@@H](O)C(O)[C@@H](O)CO (stereo partly specified) | inactive |
| CC(=O)N[C@@H](CO)C(=O)N[C@@H](CC(=O)O)C(=O)N[C@@H](CCCCN)C(=O)N1CCC[C@H]1C(=O)O (Ac-SDKP-OH) | inactive |
| Cc1cc(-c2ccccc2)nnc1NCCN1CCOCC1 | inactive |
| CC(C)C[C@@H]1[C@H](c2ccccc2)OC(=O)N1CCCN1CCCCCC1 | inactive |
| CCCCOCCOC(=O)COc1ccc(Cl)cc1Cl | 20 µM (active) |
| CC/C(C)=N\O[Si](C)(O/N=C(\C)CC)O/N=C(\C)CC | 40.5 µM (active) |
| CC(=O)OCC(=O)Nc1cc(C#N)cc(NC(=O)COC(C)=O)c1Cl | inactive |
| COc1cc(OC)nc(O[C@H](C(=O)O)C(OC)(c2ccccc2)c2ccccc2)n1 | inactive |

biological target: Voltage-gated inwardly rectifying potassium channel KCNH2 (Homo sapiens) (UniProt Q12809); assay: Human Ether-a-go-go-Related Gene (hERG) channel small molecule antagonists: fluorescence cell-based qHTS assay (AID 1671200); settings: hERG-U2OS cells, FluxOR thallium flux fluorescence; series mostly up to 76.8 µM;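 further: hERG-expressing U2OS cells given a thallium stimulus after FluxOR II dye loading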
Sequence (Q12809 whole entry, looked up): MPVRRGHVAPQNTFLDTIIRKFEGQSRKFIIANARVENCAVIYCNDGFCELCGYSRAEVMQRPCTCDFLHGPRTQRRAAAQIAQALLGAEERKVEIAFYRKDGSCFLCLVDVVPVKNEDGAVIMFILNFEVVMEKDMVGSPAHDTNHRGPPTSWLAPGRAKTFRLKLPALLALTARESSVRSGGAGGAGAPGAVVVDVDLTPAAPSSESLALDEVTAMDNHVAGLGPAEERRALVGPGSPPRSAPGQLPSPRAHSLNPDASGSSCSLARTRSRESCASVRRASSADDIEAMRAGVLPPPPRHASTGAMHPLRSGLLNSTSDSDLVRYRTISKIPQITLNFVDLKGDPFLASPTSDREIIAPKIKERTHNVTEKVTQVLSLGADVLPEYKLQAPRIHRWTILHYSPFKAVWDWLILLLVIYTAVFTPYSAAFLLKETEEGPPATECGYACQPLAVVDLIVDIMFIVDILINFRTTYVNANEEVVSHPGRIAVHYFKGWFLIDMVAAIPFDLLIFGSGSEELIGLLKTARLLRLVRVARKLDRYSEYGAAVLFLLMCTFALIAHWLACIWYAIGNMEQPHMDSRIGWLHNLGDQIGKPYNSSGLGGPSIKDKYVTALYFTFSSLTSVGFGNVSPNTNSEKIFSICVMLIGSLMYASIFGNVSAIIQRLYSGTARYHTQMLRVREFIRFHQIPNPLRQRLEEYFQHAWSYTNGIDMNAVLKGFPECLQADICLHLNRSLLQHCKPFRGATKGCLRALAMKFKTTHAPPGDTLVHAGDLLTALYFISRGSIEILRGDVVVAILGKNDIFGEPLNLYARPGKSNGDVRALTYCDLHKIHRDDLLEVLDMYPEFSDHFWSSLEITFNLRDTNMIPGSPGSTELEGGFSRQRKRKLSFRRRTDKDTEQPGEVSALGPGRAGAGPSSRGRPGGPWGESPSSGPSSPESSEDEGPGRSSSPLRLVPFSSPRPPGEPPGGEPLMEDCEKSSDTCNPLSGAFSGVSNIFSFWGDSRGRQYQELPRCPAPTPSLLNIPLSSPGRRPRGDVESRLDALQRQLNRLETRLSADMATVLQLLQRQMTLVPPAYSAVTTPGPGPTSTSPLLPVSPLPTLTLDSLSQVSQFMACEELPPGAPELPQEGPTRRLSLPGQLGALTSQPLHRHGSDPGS
Summary of the method: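 Measured: Tl+ flux via fluorescence (480/540 nm) in hERG-expressing U2OS cells after 1 h dye loading at room temperature.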

| Structure (SMILES) | Potency |
| --- | --- |
| CC(C)(CO)C(O)C(=O)NCCCO (stereo unspecified) | inactive |
| C=C(C)[C@@H]1CC=C(C)C(=O)C1 | inactive |
| [O-][n+]1cccc(/C(Cl)=N/OC[C@@H](O)CN2CCCCC2)c1 | inactive |
| C/C=C(\C)C(=O)OCCc1ccccc1 | inactive |
| OC[C@@H](O)C(O)[C@@H](O)CO (stereo partly specified) | inactive |
| CC(CO)(CO)CO | inactive |
| C=CCCCCCCCC | inactive |
| CCC(=O)CC | inactive |
| CC(=O)N[C@@H](CO)C(=O)N[C@@H](CC(=O)O)C(=O)N[C@@H](CCCCN)C(=O)N1CCC[C@H]1C(=O)O (Ac-SDKP-OH) | inactive |
| CCC/C=C(\C=O)CC | inactive |
| Cc1ccc(C(C)NC(=O)[C@@H](NC(=O)OC(C)C)C(C)C)cc1 (stereo partly specified) | inactive |
| COC(C)(OC)OC | inactive |
| CC(C)Nc1ccccc1 | inactive |
| CC(C)=CCC/C(C)=C/COC=O | inactive |
| O=C1CCC(=O)N1Cl | inactive |
| c1ccc(-c2nn[nH]n2)cc1 | inactive |
| Cc1cc(-c2ccccc2)nnc1NCCN1CCOCC1 | inactive |
| CC(C)COC(=O)c1ccccc1 | inactive |
| CC(C)C[C@@H]1[C@H](c2ccccc2)OC(=O)N1CCCN1CCCCCC1 | inactive |

| Structure (SMILES) | Potency |
| --- | --- |
| CCCCOCCOC(=O)COc1ccc(Cl)cc1Cl | inactive |
| CC/C(C)=N\O[Si](C)(O/N=C(\C)CC)O/N=C(\C)CC | inactive |
| O=C(O)c1cc2ccccc2nc1C(=O)O | inactive |
| CCCSSCCC | inactive |
| Cc1ccc(C(=O)O)cc1[N+](=O)[O-] | inactive |
| C=CCCCCCCCCC(=O)OCCCC | inactive |
| C=C(C)[C@@H]1CC=C(C)CC1 | inactive |
| CCCCC1CCC(O)CC1 (stereo unspecified) | inactive |
| Cc1c(Cl)cccc1Cl | inactive |
| CC(=O)OCC(=O)Nc1cc(C#N)cc(NC(=O)COC(C)=O)c1Cl | inactive |
| COc1cc(OC)nc(O[C@H](C(=O)O)C(OC)(c2ccccc2)c2ccccc2)n1 | inactive |
| CC(S)C(C)S (stereo unspecified) | inactive |
| CCOCCOCC | inactive |
| CC(O)CC(C)O (stereo unspecified) | inactive |
| COS(=O)(=O)O | inactive |
| CCCCCCC1(C)CCC(=O)O1 (stereo unspecified) | inactive |
| CC1CC(=O)CC(C)(C)C1 (stereo unspecified) | inactive |
| O=C1CCCCO1 | inactive |

biological target: Cytochrome P450 3A4 (Homo sapiens) (UniProt P08684); assay: Cytochrome P450 Family 3 Subfamily A Member 4 (CYP3A4) small molecule antagonists: luciferase reporter qHTS assay (AID 1671201); settings: P450-Glo CYP3A4 enzyme, luciferin luminescence, 1 h; series mostly up to 115 µM; further: potency means the concentration at half of the fitted maximal effect
Sequence (P08684 whole entry, looked up): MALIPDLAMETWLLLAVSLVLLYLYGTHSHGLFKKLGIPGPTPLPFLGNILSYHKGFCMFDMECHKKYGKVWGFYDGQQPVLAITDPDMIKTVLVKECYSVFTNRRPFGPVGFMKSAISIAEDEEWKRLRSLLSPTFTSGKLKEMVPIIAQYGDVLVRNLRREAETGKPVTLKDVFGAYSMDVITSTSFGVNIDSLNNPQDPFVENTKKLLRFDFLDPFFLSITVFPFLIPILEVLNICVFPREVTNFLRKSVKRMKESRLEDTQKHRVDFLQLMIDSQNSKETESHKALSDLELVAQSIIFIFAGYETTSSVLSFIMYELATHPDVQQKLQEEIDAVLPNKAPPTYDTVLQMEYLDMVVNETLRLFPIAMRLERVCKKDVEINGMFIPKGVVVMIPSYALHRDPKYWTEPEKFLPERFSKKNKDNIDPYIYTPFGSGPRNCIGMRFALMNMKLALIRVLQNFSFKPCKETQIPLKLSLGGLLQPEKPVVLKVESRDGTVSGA
Summary of the method: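 Setup: enzyme-substrate mix, compound pin transfer, 10 min RT. Reaction: NADPH regeneration solution, 1 h RT. Readout: detection reagent stops turnover, luminescence measured after 20 min, expressed in relative luminescence units.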

| Structure (SMILES) | Potency |
| --- | --- |
| CC(C)(CO)C(O)C(=O)NCCCO (stereo unspecified) | inactive |
| C=C(C)[C@@H]1CC=C(C)C(=O)C1 | inactive |
| C/C=C(\C)C(=O)OCCc1ccccc1 | inactive |
| OC[C@@H](O)C(O)[C@@H](O)CO (stereo partly specified) | inactive |
| CC(CO)(CO)CO | inactive |
| C=CCCCCCCCC | inactive |
| CCC(=O)CC | inactive |
| CC(=O)N[C@@H](CO)C(=O)N[C@@H](CC(=O)O)C(=O)N[C@@H](CCCCN)C(=O)N1CCC[C@H]1C(=O)O (Ac-SDKP-OH) | inactive |
| CCC/C=C(\C=O)CC | 39.9 µM (active) |
| Cc1ccc(C(C)NC(=O)[C@@H](NC(=O)OC(C)C)C(C)C)cc1 (stereo partly specified) | 3.55 µM (active) |
| COC(C)(OC)OC | inactive |
| CC(C)Nc1ccccc1 | inactive |
| CC(C)=CCC/C(C)=C/COC=O | inactive |
| O=C1CCC(=O)N1Cl | inactive |
| c1ccc(-c2nn[nH]n2)cc1 | inactive |
| CC(C)COC(=O)c1ccccc1 | inactive |
| CCCCOCCOC(=O)COc1ccc(Cl)cc1Cl | inactive |

| Structure (SMILES) | Potency |
| --- | --- |
| CC/C(C)=N\O[Si](C)(O/N=C(\C)CC)O/N=C(\C)CC | 12.8 µM (active) |
| O=C(O)c1cc2ccccc2nc1C(=O)O | inactive |
| CCCSSCCC | inactive |
| Cc1ccc(C(=O)O)cc1[N+](=O)[O-] | inactive |
| C=CCCCCCCCCC(=O)OCCCC | inactive |
| C=C(C)[C@@H]1CC=C(C)CC1 | inactive |
| CCCCC1CCC(O)CC1 (stereo unspecified) | inactive |
| Cc1c(Cl)cccc1Cl | inactive |
| CC(=O)OCC(=O)Nc1cc(C#N)cc(NC(=O)COC(C)=O)c1Cl | inactive |
| COc1cc(OC)nc(O[C@H](C(=O)O)C(OC)(c2ccccc2)c2ccccc2)n1 | inactive |
| CC(S)C(C)S (stereo unspecified) | inactive |
| CCOCCOCC | inactive |
| CC(O)CC(C)O (stereo unspecified) | inactive |
| COS(=O)(=O)O | inactive |
| CCCCCCC1(C)CCC(=O)O1 (stereo unspecified) | inactive |
| CC1CC(=O)CC(C)(C)C1 (stereo unspecified) | inactive |
| O=C1CCCCO1 | inactive |
